USP10 inh: inhibitors of human USP10 deubiquitinase; Q14694; purified USP10, Ub-rhodamine fluorescence, 60 min; inhibition, % at 20 µM; actives 1.1% (n = 47,000)
USP28 block: blocks human USP28 ubiquitin-rhodamine cleavage. purified USP28, Ub-rhodamine cleavage fluorescence, 30 min. inhibition, % at 25 µM. actives 3% (n = 47,000)
OTUD3 block: inhibitors of human OTUD3 deubiquitinase | Q5T2D3 | AID 1645858 | inhibition, % at 25 µM | purified OTUD3, Ub-rhodamine fluorescence, 2 h | actives 0.7% (n = 47,000)
USP7 block: inhibitors of human USP7 deubiquitinase. Q93009. purified USP7, Ub-rhodamine cleavage fluorescence. inhibition, % at 20 µM. AID 1645854. actives 0.3% (n = 47,000)
UCHL1 inh: human UCHL1 deubiquitinase inhibition. purified UCHL1, Ub-rhodamine cleavage fluorescence. inhibition, % at 20 µM. actives 0.2% (n = 47,000)
Target sequence (P09936 whole entry, looked up): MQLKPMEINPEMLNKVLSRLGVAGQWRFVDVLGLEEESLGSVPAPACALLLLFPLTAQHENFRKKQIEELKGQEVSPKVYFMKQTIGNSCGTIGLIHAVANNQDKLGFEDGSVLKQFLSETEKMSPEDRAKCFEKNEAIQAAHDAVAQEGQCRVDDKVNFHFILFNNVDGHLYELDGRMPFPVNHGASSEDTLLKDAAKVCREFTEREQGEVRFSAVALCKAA
USP8 block: human USP8 deubiquitinase inhibition | purified USP8, Ub-rhodamine cleavage fluorescence, 30 min | P40818 | inhibition, % at 20 µM | actives 4.2% (n = 47,000) | AID 1645853
Large screens that a line does not name were inactive. Only some compounds are listed: those with a hit (about 6.8% of all), similar ones and a draw of the others. Cut-off read from the data, not from the text of the source: active = inhibition above about 30%; inactive = the rest.

Cc1nc2cccnc2n1C1CCN(C(=O)c2cc3cc(Cl)ccc3[nH]2)C1 (centres undefined)	USP28 block 41.5
Cn1c(=O)c2c(ncn2CCOc2ccc(F)cc2)n(C)c1=O	USP28 block 33
Cc1ccc2c(c1)C(=O)NC1(CCC(=O)N(CC(=O)N3CCCCC3)CC1)O2 (centres undefined)	none
CC(=O)Nc1ccc(C(=O)Nc2cccc(-c3noc(C)n3)c2)cc1	none (no result: USP28 block)
Cc1cn2c(=O)c(S(=O)(=O)NCC3CCCO3)c(C)nc2s1 (centres undefined)	none
O=C(CN1CCC2(CC1)N=C(c1ccc(Cl)cc1)C(=O)N2)Nc1ccc(Cl)cc1	none
Cc1ccc(N2CC(C(=O)Nc3cccc(-c4noc(C)n4)c3)CC2=O)cc1 (centres undefined)	USP8 block 40
N#Cc1cccc(C(=O)Nc2cnc(N3CCCCC3)nc2)c1	none
Cc1ccc(CNC(=O)CCCn2c(=O)c3ccccc3n(CC(=O)Nc3cc(C)[nH]n3)c2=O)cc1	none
O=C(Nc1ccc(N2CCC(n3cccc3)CC2)cc1)c1ccccc1	USP8 block 30
COc1cccc(-n2nnc(C(=O)Nc3ccc(Oc4ccccc4)cc3)c2C)c1	none
O=C(COc1ccccc1)Nc1ccc(-c2nc3cnccc3o2)c(O)c1	USP7 block 36.2, USP8 block 84.0
CCc1ccc(NC(=O)Cn2c(=O)n(-c3ccc(CC(=O)NCc4ccco4)cc3)c(=O)c3ccccc32)cc1	none
COc1ccc2c(c1)[nH]c1c(=O)n(Cc3ccccc3)cnc12	none
CC(=O)c1ccc(NC(=O)c2ccc(N3CCCCS3(=O)=O)cc2Cl)cc1	USP8 block 31
Cn1nc(C(=O)N2CCC(c3ccccc3)C2)c2c1-c1ccsc1CC2 (centres undefined)	USP8 block 73.5
CCCNC(=O)c1cc(-c2cnc(-c3ccnn3C)nc2)cn1CC1CC1	none
COC(=O)c1cc(NC(=O)/C=C/c2ccc(Cl)cc2)ccc1N1CCOCC1	USP28 block 50
COCCN1C[C@H]2CN(C)c3ccccc3[C@@H]2N(C(=O)COC(C)=O)CCC1=O	none
CC(C)C[C@@H]1NC(=O)[C@H](CCCN)NC(=O)[C@H](C(C)C)NC(=O)[C@H](Cc2ccc(O)cc2)NC(=O)[C@H](CCC(N)=O)NC(=O)[C@H](CC(N)=O)NC(=O)[C@@H](Cc2ccccc2)NC(=O)[C@H](Cc2ccccc2)NC(=O)[C@@H]2CCCN2C(=O)[C@@H](Cc2ccccc2)NC1=O	USP28 block 39.4
Cc1ccc(NC(=O)Nc2ccc(C)n(CC(=O)Nc3ccc(C)c(C)c3)c2=O)cc1	USP10 inh 66, USP7 block 43, USP8 block 93
NC(=O)c1nc(Nc2ccccc2)sc1N	none
Cc1ccc2c(c1)N(S(C)(=O)=O)CCC(C(=O)NCc1ccccc1)O2 (centres undefined)	none
Cc1ccc2[nH]c3c(N4CCSCC4)ncnc3c2c1	none
COC(=O)c1ccc(Cn2nnc3c(=O)[nH]c(C4CCCN(S(=O)(=O)c5ccc(C)cc5)C4)nc32)cc1 (centres undefined)	USP10 inh 41, USP28 block 32
COc1ccc(N2CCN(c3ncc4c(=O)n(Cc5ccco5)ccc4n3)CC2)cc1	none
Cc1ccc(-n2nnc(C(=O)Nc3ccc(C)c(C)c3)c2C)cc1	USP8 block 40
O=C(CSc1nc2c(cnn2-c2ccccc2)c(=O)[nH]1)Nc1ccc(Cl)cc1F	USP8 block 80
Cc1nnc(-c2ccc3ccn(CC(=O)NC4CCCCCC4)c3c2)o1	none
O=C(CCC1=NS(=O)(=O)c2ccc(C(F)(F)F)cc2N1)NCc1ccccc1	none
CCC(Sc1cccc(NC(=O)C2CCCCC2)c1)C(=O)Nc1cc([N+](=O)[O-])ccc1C (centres undefined)	USP8 block 62.7
CC1(C)CC(NC(=O)c2nc(-c3ccc4cc[nH]c4c3)no2)CC(C)(C)N1	none
Cc1ccc(C)c(CN2CCC(CNC(=O)CCc3nnc4ccc(N5CCCCC5)nn34)CC2)c1	USP28 block 32.9
CC(C)CCNC(=O)c1ccc2c(=O)n(C3CCCC3)c(=O)[nH]c2c1	USP8 block 34.4
Cc1ccccc1OCC(=O)Nc1ccc2c(c1)CN(C(=O)c1ccco1)CC2	USP28 block 37
COc1ccccc1CNC(=O)CCc1nnc2ccc(N3CCCCC3)nn12	none
Cc1cc(N2CCN(c3ncccn3)CC2)nc2ccc(NC(=O)c3ccco3)cc12	USP28 block 67.9
CCOc1ccc(C(=O)N2CCC(c3nc4c(nnn4Cc4ccccc4Cl)c(=O)[nH]3)CC2)cc1	none
Cc1ccc(NC(=O)Cn2c3ncccc3c(=O)n2-c2ccccc2)cc1	none
COc1ccc(C(=O)Nc2ccc(Cn3cncn3)cc2)cc1F	USP28 block 35
CCNc1cc(N2CCCC(CCC(=O)N3CCC(C)CC3)C2)ncn1 (centres undefined)	none
Cc1oc2nc[nH]c(=O)c2c1C(=O)Nc1ccc(Oc2ccccc2)cc1	none
COc1cccc(C(=O)N2CCN(c3ccc(-c4nc(C)cs4)cn3)CC2)c1	none
O=C(CCCC(=O)c1ccccc1)Nc1ccc(O)cc1	USP8 block 34.8
Cn1c(=O)c2c(-c3cccc(F)c3)c(Nc3ccccc3)oc2n(C)c1=O	USP28 block 39.1
O=c1[nH]c(C2CCN(S(=O)(=O)c3ccccc3)CC2)nc2c1nnn2Cc1c(Cl)cccc1Cl	USP10 inh 32
CCCCCCCc1cc(O)cc(O)c1	USP28 block 76.7
O=c1[nH]c(C2CCN(S(=O)(=O)c3cccc4ccccc34)CC2)nc2c1nnn2Cc1ccccc1Cl	USP28 block 33
Cc1ccc(C(=O)Nc2cc3c4c(c2)CC(=O)N4CCC3)cc1	USP28 block 55.5
Cc1ccsc1C1CCCCCN1S(=O)(=O)c1ccccc1F (centres undefined)	USP8 block 32.5
COC(C(=O)[C@@H](O)[C@@H](C)O)C1Cc2cc3cc(O[C@@H]4CC(O[C@@H]5CC(O)[C@@H](OC)C(C)O5)[C@@H](OC(C)=O)C(C)O4)cc(O)c3c(O)c2C(=O)C1O[C@H]1CC(O[C@H]2CC(O[C@H]3CC(C)(O)[C@@H](OC(=O)C(C)C)C(C)O3)[C@H](O)C(C)O2)[C@H](O)C(C)O1 (some centres undefined)	none
O=C(/C=C/c1c(F)cccc1Cl)N1CCc2ccccc2C1	USP28 block 42.7, USP8 block 92.9
O=C(Nc1cccc2ccccc12)N1CCC(c2nc3c(nnn3Cc3ccc(F)cc3)c(=O)[nH]2)CC1	USP28 block 38, USP8 block 97
Fc1ccc(Cc2nc(-c3ccn4cnnc4c3)no2)cc1	USP28 block 36
O=C(Nc1cccc(C(F)(F)F)c1)N1CCCn2c(nc3ccccc32)C1	USP28 block 31.5
CC(C)(C)c1cc(NC(=O)c2ccncc2)no1	none
CCc1cccc(NC(=O)CCc2nc3c(C)nn(-c4ccccc4)c3n(C)c2=O)c1	none
O=C(COc1ccc([N+](=O)[O-])cc1Cl)Nc1ccc2c(c1)CCC2	none
O=C(NCCCN1CCN(c2ccc(F)cc2)CC1)c1ccc2c(=O)n(CCc3ccccc3)c(=O)[nH]c2c1	USP8 block 30.4
O=C(Nc1cc2c3c(c1)CC(=O)N3CCC2)c1ccc([N+](=O)[O-])cc1	none

Screening data (PubChem BioAssay)
